# CD40 NFkB inh – CD40 pathway inhibition in BL2 cells; BL2 NF-kB luciferase reporter, CD40L-induced, 4 h; inhibition, % at 10 µM; actives 0.94% (n = 83,000); AID 1053188;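 active = mean inhibition of at least 50% with a set share of replicates also reaching that level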;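 note: 0% = neutral control wells and 100% = IKK inhibitor VII at 50 µM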
# * hit, by the source's call; [ ] = another dose, or the depositor's remark. Shown is part of a subset that was picked to be rich in hits.
SMILES,CD40 NFkB inh
O=C(NC1CCCC1)c1nc2c(nnn2Cc2cccc(Cl)c2)c(=O)[nH]1,22
COCCNC(=O)[C@H]1[C@H](CO)[C@H]2Cn3c(ccc(-c4ccccc4OC)c3=O)[C@H]2N1C(=O)C1CCC1,-13[25 µM]
COc1cccc(Nc2nc(C(N)COCc3ccccc3)cs2)n1 (stereo not given),6
CO[C@@H](CN(C)Cc1ccc(-c2ccccn2)cc1)[C@@H](C)CN(C(=O)Nc1ccc(F)cc1)[C@H](C)CO,-26[25 µM]
CO[C@@H](CN(C)Cc1cc(F)ccc1F)[C@H](C)CN(C(=O)Nc1ccc(C(F)(F)F)cc1)[C@H](C)CO,-9[25 µM]
COC(=O)C1CC(=O)N(Cc2ccccc2)C1 (stereo not given),3
COc1cc(CN2[C@@H]3CNC[C@H]2C3c2ccc(/C=C/c3ccccc3)cc2)cc(OC)c1 (stereo not given in full),-7
O=C(Nc1ccc(S(=O)(=O)N2CCCC2)cc1)c1ccc(OCC2CCCO2)cc1 (stereo not given),24
CCS(=O)(=O)N1[C@H](C#N)[C@@H](c2ccc(C#Cc3ccccc3F)cc2)[C@H]1CO,-13[25 µM]
CCC(=O)N1[C@H](C#N)[C@H](c2ccccc2-c2ccccc2)[C@@H]1CO,4[25 µM]
COc1ccccc1NC(=O)CN(Cc1ccco1)C(=O)c1cc2ccccc2o1,9
OC(CN1CCOCC1)Cn1c(-c2cccc(Cl)c2)nc2ccccc21 (stereo not given),0
COc1ccc(/C=N/NC(=O)c2nonc2C)cc1,64*
O=C1N[C@@H](c2ccccc2)COCc2cn(nn2)CC[C@@H]1Cc1ccc(C(F)(F)F)cc1,8[25 µM]
COCCN(C[C@H]1N[C@H](CO)[C@@H]1c1ccccc1)C(=O)NC1CCCC1,1[25 µM]
CCCNC(=O)[C@H]1[C@H](CO)[C@H]2Cn3c(ccc(-c4ccc(F)cc4)c3=O)[C@@H]1N2Cc1ccccc1F,8[25 µM]
COc1ccc2c3c([nH]c2c1)[C@@H](CO)N(C(C)=O)CC31CN(Cc2ccccc2Cl)C1,7[25 µM]
COc1ccccc1OCC(=O)O,7
Cc1ccc(S(=O)(=O)CCC(=O)N(CCCN2CCOCC2)c2nc3ccccc3s2)cc1,96*
N#C[C@@H]1[C@@H](c2ccccc2C2=CCCCC2)[C@@H](CO)N1C(=O)c1ccccn1,13[25 µM]
O=C(Nc1nc(-c2ccc3c(c2)OCCO3)cs1)c1ccco1,-5
C[C@H]1CCCCO[C@H](CN(C)Cc2ccc(C(F)(F)F)cc2)[C@@H](C)CN([C@@H](C)CO)C(=O)c2cc(NC(=O)Nc3cccc4ccccc34)ccc2O1,53*[25 µM]
CN(C)C(=O)C(CCN1CCC(O)(c2ccc(Cl)cc2)CC1)(c1ccccc1)c1ccccc1,50*
C[C@@H]1CN([C@H](C)CO)C(=O)CCCn2cc(nn2)CO[C@@H]1CN(C)C(=O)C1CCCCC1,-3
NC(=O)C(CCCCN1CCCCC1)(c1ccccc1)c1ccccc1,2
SMILES,CD40 NFkB inh
OCCN1CCN(CCCN2c3ccccc3Sc3ccc(Cl)cc32)CC1,-78
COCC(=O)N1CC[C@@H]2[C@H]1c1cc(-c3cccc(F)c3)ccc1N(C)[C@H]2CO,4[25 µM]
Cc1cc(Sc2nnc(/N=C/N(C)C)s2)c2ccccc2n1,84*
CNC[C@H]1[C@@H](c2ccc(C#CCC3CCCC3)cc2)[C@@H](CO)N1C(=O)C1CCC1,1[25 µM]
CN(C)c1ccc2c(c1)[C@@H]1C[C@@H](CC(=O)N3CCc4ccccc4C3)O[C@H](CO)[C@@H]1O2,-1[25 µM]
O=C1NNC(=O)C1c1ccccc1,7
COc1ccc(C#Cc2cnc3c(c2)C(=O)N([C@H](C)CO)C[C@H](C)[C@H](CN(C)Cc2cccc(C)c2)O3)cc1OC,-2[25 µM]
N#C[C@@H]1[C@H](c2ccc(C#Cc3ccccc3F)cc2)[C@@H](CO)N1C(=O)C1CC1,86*[25 µM]
CC(=O)Nc1ccc2c(c1)-c1ccc(F)cc1C2,-6
N#C[C@H]1[C@H](c2ccccc2-c2ccc(F)cc2)[C@H](CO)N1C(=O)NC1CCCCC1,13[25 µM]
C[C@H](CO)N1C[C@H](C)[C@@H](CN(C)Cc2ccc(C(=O)O)cc2)OCc2ccccc2-c2ccccc2C1=O,-10
C[C@H]1CN([C@@H](C)CO)C(=O)c2c(c3ccccc3n2C)-c2ccccc2CO[C@@H]1CN(C)C(=O)c1ccc(F)cc1,-3
O=C1C(=C(I)I)c2ccccc2-c2ccccc21,106*
C[C@H](NC(=O)c1ccco1)C(=O)Nc1cc(S(=O)(=O)N2CCCC2)ccc1OCC(F)(F)F,1
N#C[C@@H]1[C@H](c2ccc(C#Cc3ccccc3F)cc2)[C@H](CO)N1C(=O)c1cccnc1,11[25 µM]
CO[C@H](CN(C)Cc1cc(F)ccc1F)[C@H](C)CN(C(=O)Nc1ccc(C(F)(F)F)cc1)[C@H](C)CO,53*[25 µM]
C[C@@H]1CN([C@@H](C)CO)C(=O)Cc2cc(NC(=O)Nc3ccc(C(F)(F)F)cc3)ccc2O[C@H]1CN(C)Cc1ccccc1,-4
C[C@@H]1CN([C@@H](C)CO)C(=O)c2cccc(NC(=O)Nc3ccc(F)cc3)c2O[C@@H]1CN(C)S(=O)(=O)c1ccc(Cl)cc1,10[25 µM]
Cc1cc(C(=O)NCCCC(=O)O)c(C)o1,25
COCCCNc1ccn2nc(-c3cc(OC)c(OC)c(OC)c3)cc2n1,1
O=C(Nc1ccc(C(F)(F)F)cc1)N1C[C@@H]2N[C@H](C1)C2c1ccc(-c2cccnc2)cc1 (stereo not given in full),33[25 µM]
CSc1nsc(SC)c1C(N)=O,78*
Cc1ccc(N2CC(C(=O)Nc3nccs3)CC2=O)cc1Cl (stereo not given),61*
CC(=O)c1sc2ccccc2c1OC(=O)c1ccco1,-6

# Screening data as filed in PubChem BioAssay.
